Where “and” joins values, the source holds several entries; their conditions need not be identical. Equal values may be shown once. The panel holds about 83,000 compounds, 20% with a hit somewhere; the sample as a whole holds those more often.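 Assay: single dose, 48 h. Readout: percent growth (0 = no net growth; negative = cell death). Active: <10.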 Calls of active or inactive are those of the source.
What follows are compounds tested on HL-60(TB) leukemia (assay: NCI-60 one-dose screen, 48 h (100 = growth as untreated, 0 = no growth, -100 = all killed)). Conditions: 10 µM unless noted.

SMILES | growth
CC(C)(C)c1ccc(S(=O)(=O)N[C@H]2CC[C@H]3[C@@H]4CCc5cc(OS(=O)(=O)O)ccc5[C@H]4CC[C@]23C)cc1 | 19.6% (inactive)
CN1CCN(c2nc(-c3cccc4ccccc34)nc3sc4c(c23)CCCCCC4)CC1 | 91.6% (inactive)
CC[C@]12C=CCN3CC[C@@]4(c5cc(NC(=O)CCC(=O)O[C@H]6CC[C@H]7[C@@H]8CCC9=CC(=O)CC[C@@H]9[C@H]8CC[C@]67C)c(OC)cc5N(C)[C@H]4[C@@](O)(C(=O)OC)[C@@H]1OC(C)=O)[C@@H]32 | 62.5% (inactive)
C/C(O)=C(/C=N\C(=S)Nc1ccc(S(=O)(=O)Nc2nccs2)cc1)C(=O)Nc1ccccc1C | 105% (inactive)
CN(C)CCNc1nc2c3cc(Cl)ccc3nn2c2ccccc12 | 56.1% (inactive)
COc1ccc(-c2cn[nH]c2-c2cc(OC)c(OC)c(OC)c2)cc1N | -17.8% (active) and -10.7% (active)
Cc1nn(-c2nc3ccccc3[nH]2)c2c1C(c1ccc(OCc3ccc(F)cc3)cc1)CC(=O)N2 (centres undefined) | 75.8% (inactive)
Cn1c(/C=C(\C#N)c2ccccc2)nc2c(N3CCOCC3)nc(Cl)nc21 | -33% (active)
COC(=O)CCC(=O)c1ccccc1 | 94.7% (inactive)
Nc1nc(SC/C=C/CCl)c2[nH]cnc2n1 | 97.8% (inactive) and 103% (inactive)
CCCCCCCCn1ccc2cc(NC(=O)Cn3cc(CN4CCCC4)nn3)ccc21 | 13.8% (inactive)
C#Cc1ccccc1NC(=O)c1sc2nc3c(cc2c1N)CCCCC3 | 99.7% (inactive)
O=C(c1ccccc1)C(CN1CCOCC1)c1ccccc1 (centres undefined) | 12.2% (inactive)
COC(=O)CCCCCCN=Cc1c(O)c(O)c(C(C)C)c2cc(C)c(-c3c(C)cc4c(C(C)C)c(O)c(O)c(C=NCCCCCCC(=O)OC)c4c3O)c(O)c12 | 16.6% (inactive)
CCNC1(NC#N)CCCCC1 | 96.8% (inactive)
C[N+]1(CCC[N+]2(C)C[C@@H]3[C@H](C2)[C@@H]2C=C[C@H]3C2)CCOCC1 (some centres undefined) | 122% (inactive)
Clc1ccc(C(Cn2ccnc2)OCc2ccsc2Cl)c(Cl)c1 (centres undefined) | 6.05% (active)
Cn1cnc([N+](=O)[O-])c1Sc1ncn[nH]1 | 105% (inactive)
CC(=O)O[C@H]1CC[C@]2(C)C3=C(C(=O)C[C@H]2C1(C)C)[C@]1(C)CC[C@H]([C@H](C)CCC(=O)O)[C@@]1(C)CC3=O | 108% (inactive)
COc1ccc(-c2nc(NC(=O)CS(=O)(=O)c3ccc(F)cc3)sc2C)cc1 | 51.6% (inactive)

SMILES | growth
C=C1C(=O)O[C@H]2[C@H]1CC/C(COC(=O)Nc1nc3ccccc3[nH]1)=C\CC[C@@]1(C)O[C@@H]21 | 5.13% (active)
C=C(C[C@](O)(C(=O)/C=C/c1ccc(Cl)cc1)C(=O)OC)c1ccccc1 | 59.2% (inactive)
C[C@]12CC[C@@H]3c4ccc(O)c([N+](=O)[O-])c4CC[C@H]3[C@@H]1CCC2=O | 93.7% (inactive)
CCOc1ccc2[nH]c(=S)sc2c1 | 78.9% (inactive)
Cn1c(=O)cc(NC(=O)CN2CCN(c3cc4c(cc3F)c(=O)c(C(=O)O)cn4C3CC3)CC2)[nH]c1=O | 98.2% (inactive)
CC(C)(O)C1CCCN1C(=O)c1ccccc1I (centres undefined) | 89.3% (inactive)
Nc1ccc(S(=O)(=O)Nc2ncccn2)cc1 | 105% (inactive)
CC(CN(C)C)CN1c2ccccc2Sc2ccccc21 (centres undefined) | 91.3% (inactive) and 105% (inactive) and 94.5% (inactive)
CCc1nc2c(=O)[nH]cnc2o1 | 106% (inactive)
O=C(O)c1ccc(-n2cc(CNc3ccc(Cl)cc3)c(-c3ccccc3)n2)cc1 | 95% (inactive)
CCCCN1CCN(c2ccc3nc(-c4ccc5nc(-c6cc(OC)c(OC)c(OC)c6)[nH]c5c4)[nH]c3c2)CC1 | 85.7% (inactive)
CN(C)c1ccc(C(=C2C=CC(=[N+](C)C)C=C2)c2ccccc2Cl)cc1 | -48.7% (active) and 9.12% (active)
COc1ccc(-c2nc(-c3nc4ccc(F)cc4[nH]3)cc3c2[nH]c2ccccc23)cc1 | 26.1% (inactive)
CCOC(=O)c1sc(NS(=O)(=O)c2ccccc2)nc1C | 153% (inactive)
CC(=O)c1c(O)cc2c3c1OC(C)(C)C1CCC(C)(CC31)O2 (centres undefined) | 89.2% (inactive)
CC(=O)Oc1ccc(C2(c3ccc(OC(C)=O)cc3)C(=O)Nc3ccccc32)cc1 | 75.5% (inactive) and 119% (inactive)
CO[C@H]1/C=C/O[C@@]2(C)Oc3c(C)c(O)c4c(O)c(c(/C=N/N5CCN(C)CC5)c(O)c4c3C2=O)NC(=O)/C(C)=C\C=C\C(C)[C@H](O)[C@@H](C)[C@@H](O)[C@@H](C)[C@@H](OC(C)=O)[C@@H]1C (some centres undefined) | 104% (inactive)
COc1ccc(C)cc1NC(=O)SC(C)C | 94.7% [100 µM] (inactive)
CS(=O)(=O)Nc1ccc([N+](=O)[O-])cc1Oc1ccccc1 | 92.9% (inactive)
